Compound activity from PubChem.
Shn3 inh set2 = reduction of Shn3 3'UTR firefly luciferase signal, primary screen, Schnurri-3 inhibitor project, cell-based, Clone20 osteoblasts, set 2. inhibition, % at 12.5 µM. hit rate 0.52% among 360,000. AID 588674, 2011. Clone20 osteoblast Shn3 3'UTR firefly luciferase, 24 h;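 active means mean inhibition of at least 75% with every replicate also reaching 75%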;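 further: 0% = median of neutral control wells and 100% = pilot-screen positive control compound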
PAX8 reporter = inhibitors of PAX8-driven TPO luciferase reporter, primary screen, RMG-I cells, single concentration. SteadyGlo, 24 h. AID 652154, 2013. inhibition, % at 12.6 µM. hit rate 1.2% among 360,000;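 active means mean replicate inhibition at least 60% with every replicate also reaching 60%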;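 further: luciferase light reporting Pax8 driven TPO promoter activity; plate controls were median of neutral control wells for no effect and mitoxantrone controls for full effect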
TRPM1 prom inh = inhibitors of MITF-dependent TRPM1 promoter reporter, primary screen, cell-based, SK-MEL-5, single point, luciferase. SK-MEL-5 TRPM1 promoter luciferase, 24 h. inhibition, % at 12.5 µM. AID 488899, 2010. hit rate 0.83% among 330,000;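 active means mean inhibition across replicates of 60% or more, whatever share of single replicates reaches that level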
Peg3 promoter = Peg3 promoter-driven luciferase inhibitors, primary screen, cell-based, HeLa, luciferase luminescence. hit rate 1.7% among 360,000. inhibition, % at 20 µM. HeLa PEG-Prom luciferase reporter, overnight;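 active means inhibition of at least 50% at 20 µM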
ABHD5-PLIN5 inh = ABHD5-PLIN5 interaction inhibitors, primary screen, cell lysate, split luciferase complementation, luminescence; AID 602281, 2012; hit rate 0.78% among 360,000; inhibition, % at 4 µM; Split G. princeps luciferase complementation, 4 h;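 active means inhibition above the mean inhibition across every tested compound plus 3 SD, cut at about 22% in these data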;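 further: 0% = DMSO only wells and the 100% control is not disclosed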
Target sequence (Q00G26 whole entry, looked up): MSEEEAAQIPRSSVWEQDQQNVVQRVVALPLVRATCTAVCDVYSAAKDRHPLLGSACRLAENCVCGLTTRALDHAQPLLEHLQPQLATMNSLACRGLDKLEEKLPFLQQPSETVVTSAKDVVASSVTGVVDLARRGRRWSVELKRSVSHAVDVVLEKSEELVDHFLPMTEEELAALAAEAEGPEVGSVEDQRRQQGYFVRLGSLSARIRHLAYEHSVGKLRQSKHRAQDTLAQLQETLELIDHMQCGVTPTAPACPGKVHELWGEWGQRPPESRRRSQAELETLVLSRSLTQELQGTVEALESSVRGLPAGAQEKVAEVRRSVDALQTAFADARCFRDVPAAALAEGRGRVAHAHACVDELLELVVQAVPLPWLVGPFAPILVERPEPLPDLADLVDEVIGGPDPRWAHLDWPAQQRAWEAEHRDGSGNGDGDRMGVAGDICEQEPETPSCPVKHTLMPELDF
Target sequence (Q8WTS1 whole entry, looked up): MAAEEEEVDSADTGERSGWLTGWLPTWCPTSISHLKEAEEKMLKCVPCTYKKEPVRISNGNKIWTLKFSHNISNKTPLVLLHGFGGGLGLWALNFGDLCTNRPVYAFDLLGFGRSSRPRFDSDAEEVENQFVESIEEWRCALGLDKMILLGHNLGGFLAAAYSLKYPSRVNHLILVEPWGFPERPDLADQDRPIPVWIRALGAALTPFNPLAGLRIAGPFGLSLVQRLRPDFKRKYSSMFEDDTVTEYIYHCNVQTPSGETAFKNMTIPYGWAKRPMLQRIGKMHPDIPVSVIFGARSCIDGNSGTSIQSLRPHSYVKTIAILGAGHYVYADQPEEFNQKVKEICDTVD
EWS-Fli inh = EWS/Fli-driven NR0B1 reporter inhibitors, primary screen, A673 cells, NR0B1 luciferase, luminescence, MLPCN library | viability-normalised | inhibition, % at 12.6 µM | hit rate 0.67% among 350,000 | AID 651661, 2012;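 active means mean inhibition of at least 50% after viability correction, with every replicate also passing that limit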;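 further: firefly luciferase signal divided by Alamar Blue viability fluorescence both relative to DMSO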
An asterisk follows results filed as active; . = not tested or not shown. Rows were chosen to be rich in hits. Some 3% of all compounds tested hit in one or more screens of this group.

SMILES	Shn3 inh set2	PAX8 reporter	TRPM1 prom inh	Peg3 promoter	ABHD5-PLIN5 inh	EWS-Fli inh
C/C=C/c1ccc2c(c1)O[C@@H](CN(C)C(=O)NC(C)C)[C@@H](C)CN([C@H](C)CO)S2(=O)=O	.	.	.	.	.	-11
COc1ccc(-c2cc(NC=O)c3ncc(-c4ccc(OC)c(OC)c4)n3c2)c(OC)c1	37	83*	.	47	3	47
CC(C)NC(=O)N(C)C[C@@H]1OCCCC[C@H](C)Oc2ccc(NC(=O)Nc3ccc(F)cc3)cc2C(=O)N([C@H](C)CO)C[C@@H]1C	.	13	.	.	.	2
Cc1ccc(CNC(=O)C2c3ccccc3C(=O)N3CCc4ccccc4C23)o1 (stereo not given)	-18	.	0	16	22*	.
O=C(CNC(=O)c1cccc(F)c1)N/N=C/c1ccc([N+](=O)[O-])s1	21	37	71*	3	-8	.
O=S(=O)(N[C@H]1CC[C@@H](CCn2cc(C3(O)CCCC3)nn2)O[C@H]1CO)c1ccccc1	.	-2	.	.	.	-1
NC(Cc1ccc(F)cc1)c1csc(Nc2ccc(C(=O)c3ccccc3)cc2)n1 (stereo not given)	20	27	.	91*	0	45
CC(=O)N/C(=C\c1ccccc1)C(=O)NC(C)C(=O)O (stereo not given)	-5	2	5	4	-3	-12
CO[C@@H]1CN(C)C(=O)c2cc(NS(=O)(=O)c3ccc(-c4ccccc4)cc3)ccc2OC[C@H](C)NC[C@H]1C	.	.	.	.	.	5
Oc1ccc(N=Nc2ccccc2C(F)(F)F)c2cccnc12	90*	92*	73*	26	7	3
C[C@H]1CCCCO[C@H](CN(C)C(=O)Nc2ccc(C(F)(F)F)cc2)[C@@H](C)CN([C@@H](C)CO)C(=O)c2cc(NC(=O)Nc3ccc(F)cc3)ccc2O1	.	84*	.	.	.	-11
O=C(Nc1ccc(N2CCCC2)c(Cl)c1)c1ccc([N+](=O)[O-])o1	64	47	73*	110*	7	-3
O=C(NCc1ccco1)c1ccc(C(=O)NCc2ccco2)cc1	-11	-14	-3	2	2	-6
CC1=C/C(=N\NC(=S)Nc2cccnc2)CC(C)(C)C1	60	12	62*	-3	-7	29
C=C(C)COc1ccc(-c2[nH]ncc2-c2ccc(OC)c(OC)c2)c(O)c1	53	.	28	39	-3	.
CC(C)CC(C(=O)NCC1CCCO1)N(C(=O)Cn1nnc(-c2ccc(F)cc2)n1)c1cccc(C(F)(F)F)c1 (stereo not given)	31	.	25	16	0	.
CC(C)NC(=O)N(C)C[C@@H]1OCCCC[C@H](C)Oc2ccc(NC(=O)Nc3ccc(C(F)(F)F)cc3)cc2C(=O)N([C@@H](C)CO)C[C@H]1C	.	63*	.	.	.	5
CN(Cc1ccco1)c1ncnc2ccc(-c3ccc4c(c3)OCO4)cc12	29	6	24	43	-8	3
CO[C@H]1CN(C)C(=O)c2cc(NC(=O)c3ccc4c(c3)OCO4)ccc2OC[C@@H](C)NC[C@@H]1C	.	-14	.	.	.	-6
C[C@H]1CN([C@@H](C)CO)C(=O)c2ccccc2-c2ccccc2CO[C@H]1CN(C)Cc1ccc(Cl)c(Cl)c1	.	31	.	.	.	-5
COCCNc1nc(NCc2ccc(NC(C)=O)cc2)c2sc(-c3ccccc3)cc2n1	32	86*	.	25	12	43
O=CNc1cc(-c2ccc(C(=O)NC3CC3)cc2)cn2c(-c3ccc(F)c(Cl)c3)cnc12	-1	47	.	28	13	-13
O=C(C[n+]1cc(-c2ccc(Cl)cc2)n2c1CCC2)N1c2ccccc2Sc2ccccc21	-10	70*	12	-16	23*	.
C[C@@H]1CN([C@@H](C)CO)C(=O)c2cc(NS(=O)(=O)c3cn(C)cn3)ccc2O[C@H]1CN(C)S(=O)(=O)c1ccccc1	.	.	.	.	.	-5
c1ccc(-c2nc3ccccc3[nH]2)cc1	-141	-201	-84	-282	-8	-92
SMILES	Shn3 inh set2	PAX8 reporter	TRPM1 prom inh	Peg3 promoter	ABHD5-PLIN5 inh	EWS-Fli inh
COC(=O)c1ccc(COc2ccccc2/C=C(\C#N)C(=O)Nc2c(C)cccc2C)cc1	-19	6	-4	62*	16	4
COc1ccccc1C#Cc1cnc2c(c1)C(=O)N([C@@H](C)CO)C[C@H](C)[C@@H](CN(C)C(=O)CN(C)C)O2	.	.	.	.	.	0
CNC[C@H]1OCCCC[C@@H](C)Oc2ccc(NS(=O)(=O)c3cn(C)cn3)cc2C(=O)N([C@@H](C)CO)C[C@H]1C	.	-9	.	.	.	-10
C[C@@H]1CN([C@H](C)CO)S(=O)(=O)c2ccc(-c3ccc(C#N)cc3)cc2O[C@H]1CN(C)Cc1cccc(F)c1	.	45	.	.	.	4
COc1ccccc1N(CC(=O)Nc1ccccc1C)S(C)(=O)=O	1	.	3	15	-1	-3
Cc1c(C(=O)N2CCN(Cc3ccc4c(c3)OCO4)CC2)sc2ncnc(N3CCN(c4ccccc4F)CC3)c12	36	41	31	58*	1	12
O=C(C[C@@H]1CC[C@@H]2[C@H](COC[C@H](O)CN2Cc2ccc(Oc3ccccc3)cc2)O1)N1CCN(c2ccccc2)CC1	.	62*	.	.	.	7
C[C@H](CO)N1C[C@H](C)[C@H](CN(C)Cc2ccc(C(F)(F)F)cc2)Oc2ccc(NS(=O)(=O)c3ccc(Cl)cc3)cc2CC1=O	.	4	.	.	.	59*
CN(C)c1ccc(/C=C/C(=O)c2cccnc2)cc1	.	-1	-4	0	14	6
